From PubChem BioAssay (NCATS)
“And” between values parts separate entries of the source, which are not always exact repeats. Equal values may be shown once. Inconclusive results are not listed. A call without a number means that no potency is given here. A structure can be active in one record and inactive in another. The source made the active and inactive calls. Unless noted, calls follow the shape of the dose curve; as a rule, active = well fitted curve in the direction sought with a large enough effect; inconclusive = small, poorly fitted or top-dose-only effect, or another doubt; inactive = no such curve, though single readings can be large; an effect the other way counts as inactive or inconclusive.

Key:
[1] = molecular target: Cytochrome P450 3A4 (Homo sapiens) (UniProt P08684); assay: qHTS Assay for Inhibitors and Substrates of Cytochrome P450 3A4 (AID 884); conditions: recombinant CYP3A4, Luciferin-PPXE luminescence; series mostly up to 57.1 µM; also: nearly all actives have a fitted effect of over 50% in size; also: potency is read from the fitted curve at half-maximal effect
Sequence of Cytochrome P450 3A4 (Homo sapiens) (P08684 whole entry, looked up): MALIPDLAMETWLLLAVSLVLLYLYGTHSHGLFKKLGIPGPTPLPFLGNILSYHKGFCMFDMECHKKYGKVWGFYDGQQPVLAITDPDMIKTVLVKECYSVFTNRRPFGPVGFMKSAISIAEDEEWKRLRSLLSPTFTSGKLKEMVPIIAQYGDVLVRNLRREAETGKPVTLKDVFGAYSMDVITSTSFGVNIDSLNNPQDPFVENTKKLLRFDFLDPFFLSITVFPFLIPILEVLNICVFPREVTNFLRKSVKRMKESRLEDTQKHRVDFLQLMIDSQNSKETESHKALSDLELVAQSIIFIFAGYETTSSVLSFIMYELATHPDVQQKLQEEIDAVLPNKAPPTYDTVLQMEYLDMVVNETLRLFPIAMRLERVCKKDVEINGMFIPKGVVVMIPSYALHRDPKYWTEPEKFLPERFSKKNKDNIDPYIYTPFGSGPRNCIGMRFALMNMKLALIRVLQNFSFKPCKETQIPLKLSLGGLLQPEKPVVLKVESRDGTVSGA
Procedure, shortened: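 Luminescent readout of luciferin produced by CYP3A4 (20 nM) dealkylation of Luciferin-PPXE, 25 uM (its KM). NADPH-driven reaction ran 60 min at RT after 10 min compound preincubation; data scaled to 57 uM ketoconazole as 100% inhibition.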

[2] = Confirmation and Secondary Assay for Modulators of Hemoglobin Beta Chain Splicing at IVS2 654 locus (AID 910); conditions: HeLa EGFP-654 splicing reporter, GFP fluorescence, 48 h; series mostly up to 46.1 µM;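 also: HeLa cells stably carrying EGFP split by mutant beta-globin IVS2-654 intron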
Procedure, shortened: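 Readout: per-well total peak green fluorescence (488 nm ex, 500–520 nm em) from objects 5–250 µm, reflecting correct splicing of an EGFP-654 reporter. Compounds were applied for 2 days at 37 °C to overnight-plated HeLa EGFP-654 cells; controls were DMSO and 500 nM IVS2-654 PNA.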

[3] = Confirmation and Secondary Assay for Modulators of Hemoglobin Beta Chain Splicing at IVS2 705 locus (AID 930); conditions: HeLa EGFP-705 splicing reporter, GFP fluorescence, 48 h; series mostly up to 46.1 µM;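 also: HeLa cells stably expressing the EGFP-705 splicing reporter; GFP fluorescence per well restored by corrected splicing of the IVS2-705 intron in EGFP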
Procedure, shortened: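 Read-out: total peak GFP fluorescence per well (488 nm excitation, 500-520 nm emission) by laser-scanning cytometry. Cells: HeLa EGFP-705 splicing reporter, 2 days compound exposure in Optimem/2% FCS.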

[4] = qHTS Assay for Lipid Storage Modulators (AID 1519; calls by dose curve); conditions: Drosophila S3 cells, BODIPY lipid droplet/cell ratio, laser cytometry, cells loaded with oleic acid; for activity change, negative = inhibition: at 57.5 µM (top of the series)
Procedure, shortened: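 Cells seeded at 5,000 per well were treated with compounds over a concentration series and loaded with oleic acid (400 uM, as added). Lipid droplet fluorescence (488 nm excitation, 500-530 nm channel) was read by laser-scanning cytometry and normalized to 20 uM Triacsin C.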

[5] = molecular target: Ubiquitin carboxyl-terminal hydrolase 1 (Homo sapiens) (UniProt O94782); assay: Inhibitors of USP1/UAF1: Pilot qHTS (AID 504865); conditions: purified USP1/UAF1, Ub-rhodamine cleavage fluorescence; series mostly up to 114 µM; also: nearly all actives have a fitted effect of over 35% in size; also: potency is read from the fitted curve at half-maximal effect;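 as to activity change, negative = inhibition: rhodamine fluorescence freed from ubiquitin-rhodamine substrate followed over time; top concentration of the series differs between compounds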
Sequence of Ubiquitin carboxyl-terminal hydrolase 1 (Homo sapiens) (O94782 whole entry, looked up): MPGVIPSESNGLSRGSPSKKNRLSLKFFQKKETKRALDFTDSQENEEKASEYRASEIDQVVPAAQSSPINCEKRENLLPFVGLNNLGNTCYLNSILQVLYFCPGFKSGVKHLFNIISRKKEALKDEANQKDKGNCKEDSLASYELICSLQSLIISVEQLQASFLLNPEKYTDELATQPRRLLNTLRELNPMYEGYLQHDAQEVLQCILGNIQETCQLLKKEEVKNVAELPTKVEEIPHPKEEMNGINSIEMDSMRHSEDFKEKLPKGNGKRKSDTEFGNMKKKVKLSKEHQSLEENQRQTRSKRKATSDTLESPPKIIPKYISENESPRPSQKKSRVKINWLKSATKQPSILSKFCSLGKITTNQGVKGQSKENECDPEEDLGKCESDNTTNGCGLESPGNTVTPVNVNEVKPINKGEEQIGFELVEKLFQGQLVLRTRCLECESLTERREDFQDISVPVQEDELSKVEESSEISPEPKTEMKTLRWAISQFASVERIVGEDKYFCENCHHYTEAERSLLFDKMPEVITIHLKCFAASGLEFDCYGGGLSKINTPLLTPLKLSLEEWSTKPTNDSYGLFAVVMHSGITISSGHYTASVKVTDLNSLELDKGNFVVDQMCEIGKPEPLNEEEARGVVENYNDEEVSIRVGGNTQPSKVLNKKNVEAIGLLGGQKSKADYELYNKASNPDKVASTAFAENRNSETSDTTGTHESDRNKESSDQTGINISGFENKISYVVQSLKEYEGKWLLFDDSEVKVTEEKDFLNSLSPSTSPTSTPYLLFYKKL
Procedure, shortened: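 In 50mM HEPES pH 7.8 containing 0.5mM EDTA, 1mM TCEP, 0.1 mg/ml BSA and 0.01% Tween-20, 1nM USP1/UAF1 is exposed to compound for 15 min, then Ub-Rho (150nM final) is added and fluorescence is read over time.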

[6] = molecular target: Cytochrome P450 3A4 (Homo sapiens) (UniProt P08684); assay: qHTS Assay for Activators of Cytochrome P450 3A4 (AID 885); conditions: recombinant CYP3A4, Luciferin-PPXE luminescence, 60 min; series mostly up to 57.1 µM; also: nearly all actives have a fitted effect of over 65% in size
Procedure, shortened: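 Using 20nM recombinant human CYP3A4 in potassium phosphate (200mM), substrate Luciferin-PPXE at 25uM, luminescent luciferin detection followed a 60-min RT NADPH reaction; data scaled to 57 uM ketoconazole.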

[7] = measured here: cell count channel max response
[8] = measured here: lipid channel max response

Compound | Potency [1] | Potency [2] | Potency [3] | activity change, negative = inhibition [4] | max response [4, 7] | max response [4, 8] | Potency [5] | Potency [6]
O=C1CCCC2C3CC(CN12)C1CCCCN1C3 (centres undefined) | inactive | inactive | inactive | 6.45% (inactive) | 7.08% | 15% | inactive | –
COC1=CC2C3Cc4ccc(OC)c(O)c4[C@]2(CCN3C)CC1=O (some centres undefined) | inactive | inactive | – | 4.04% (inactive) | -5.63% | 0.618% | inactive | –
CC(C)c1cc2c(c(O)c1O)[C@]1(C(=O)O)CCCC(C)(C)C1CC2 (some centres undefined) | 0.316 µM (active) | inactive | inactive | 4.21% (inactive) | -11.1% | -4.62% | inactive | inactive
O=c1cccc2n1CC1CC2CN2CCCCC12 (centres undefined) | inactive | inactive | inactive | 0.982% (inactive) | 1.81% | 1.59% | inactive | –
COc1cc(C2c3cc4c(cc3C(OC(C)=O)[C@H]3COC(=O)C23)OCO4)cc(OC)c1OC (some centres undefined) | inactive and 1.26 µM (active) | inactive | inactive | 0.38% (inactive) and 4.56% (inactive) | 26.1% and 10% | 22.6% and 16.4% | inactive | –
COc1cc(C2c3cc4c(cc3C(O)C3COC(=O)C23)OCO4)cc(OC)c1O (centres undefined) | 6.31 µM (active) | inactive | inactive | 7.14% (inactive) | -1.69% | 6.73% | inactive | inactive
C[C@]12CCC(=O)C=C1CCc1ccc(O)cc12 | 25.1 µM (active) | inactive | inactive | -0.872% (inactive) | -10.5% | -4.41% | inactive | –
CC1CC2CC(=O)C3CCCN4CCCC2[C@]34C1 (some centres undefined) | inactive | inactive | inactive | 3.72% (inactive) | 9.37% | 11.3% | inactive | –
CC1(C)N([O-])[N+](=O)C1(C)Br (centres undefined) | inactive | inactive | – | 1.13% (inactive) | -4.64% | -5.74% | inactive | –
CC1=C2CCC3C4CCC(=O)[C@@]4(C)CCC3[C@]2(C)CCC1=O (some centres undefined) | 5.01 µM (active) | inactive | inactive | 7.19% (inactive) | 5.35% | 8.56% | inactive | inactive
O=C1NC(=O)C(=O)C(=O)N1 | inactive | inactive | – | 2.7% (inactive) | 15% | 19.9% | 89.1 µM (active) | –
COC(=O)COc1ccc(Cl)cc1Cl | inactive | inactive | – | 8.24% (inactive) | 0.885% | 8.23% | inactive | –
CCC(C)C(=O)c1c(O)c(C)c2oc3c(C)c(O)c(C(=O)C(C)CC)c(O)c3c2c1O (centres undefined) | inactive | inactive | inactive | -5.67% (inactive) | -3.74% | -10.1% | inactive | –
CC(=O)C1CC[C@H]2C3CC[C@@H]4CC(O)CC[C@@]4(C)C3CC[C@]12C (some centres undefined) | inactive | inactive | inactive | 12.3% (inactive) | 9.69% | 25.9% | inactive | –
CC(=O)OC1CCC23C(=O)OC45CCC(C6=CC(=O)OC6)C4(C)CCC2C5CCC3(O)C1 (centres undefined) | inactive | inactive | inactive | -4.87% (inactive) | 6.6% | 2.69% | inactive | –
COc1cc2c(cc1OC)[C@@H]1C(=O)c3ccc(O)c(CC=C(C)C)c3OC1CO2 (some centres undefined) | inactive | inactive | – | 7.74% (inactive) | 14.6% | 25.6% | inactive | –
CNC(Cc1c[nH]c2ccccc12)C(=O)O (centres undefined) | inactive | inactive | inactive | 4.43% (inactive) | 11.7% | 20.5% | inactive | –
C=C(C)c1cc2cc(C(C)=O)c(O)cc2o1 | 31.6 µM (active) | inactive | inactive | 9.94% (inactive) | 9.32% | 19.8% | inactive | inactive
O=C(O)c1nn(Cc2ccc(Cl)c(Cl)c2)c2ccccc12 | inactive | inactive | – | 4.27% (inactive) | 10.4% | 16.9% | inactive | –
C/C=C(/C)C(=O)OC1CC[C@]2(C)C3CCC4[C@]5(O)CC(O)[C@]6(O)C(CN7CC(C)CCC7[C@]6(C)O)[C@]5(O)C[C@@]42O[C@]13O (some centres undefined) | inactive | inactive | inactive | 5.46% (inactive) | 6.5% | 12.3% | inactive | –
CC(=O)OC1CC[C@]2(C)C(CCC3C2CC[C@]2(C)C(C4=CC(=O)OC4)C(OC(C)=O)CC32O)C1 (some centres undefined) | inactive | inactive | – | 6.45% (inactive) | 1.24% | 14.6% | inactive | –
CC1O[C@@H](OC2CC[C@@]3(C=O)C4CC[C@]5(C)C(C6=CC(=O)OC6)CC[C@@]5(O)C4CC[C@]3(O)C2)C(O)C(O)C1O (some centres undefined) | inactive | inactive | inactive | 2.77% (inactive) | -0.564% | 4.22% | inactive | –
CC1(C)C(O)CC(O)[C@]2(C)C1CC(=O)[C@]1(C)C2CC[C@@]2(C)C(c3ccoc3)OC(=O)C3OC321 (some centres undefined) | 6.31 µM (active) | inactive | inactive | -5.65% (inactive) | 17% | 11.8% | inactive | inactive
COC1=CC23CCCN2CCc2cc4c(cc2C3C1O)OCO4 (centres undefined) | 31.6 µM (active) | inactive | inactive | 15.3% (inactive) | 26.5% | 52.2% | inactive | inactive
CC(=O)OC1C(=O)[C@]2(C)C(O)CC3OC[C@]3(OC(C)=O)C2[C@@H](OC(=O)c2ccccc2)[C@]2(O)CC(O)C(C)=C1C2(C)C (some centres undefined) | inactive | inactive | – | 0.522% (inactive) | 3.27% | 6.64% | inactive | –
C=C1C2CCC3[C@@](CC[C@@H]4C(C(=O)O)CC(OC5OC(CO)C(OS(=O)(=O)O)C(OS(=O)(=O)O)C5OC(=O)CC(C)C)C[C@]34C)(C2)C1O (some centres undefined) | inactive | inactive | – | 1.97% (inactive) | -12% | -7.92% | inactive | –
CCN1C[C@]2(COC)C(O)C[C@H](OC)[C@@]34C5C[C@]6(O)C(OC)C(O)[C@](OC(C)=O)(C5C6OC(=O)c5ccccc5)C(C(OC)C23)C14 (some centres undefined) | inactive | inactive | – | 4.84% (inactive) | 13.6% | 24% | inactive | –
CCC(C)C(=O)OC1C(O)C2C(CN3CC(C)CCC3[C@]2(C)O)C2C[C@]34O[C@@]5(O)C(OC(=O)C(C)(O)CC)CCC3(C)C5C(OC(C)=O)C(OC(C)=O)C4[C@@]21O (some centres undefined) | inactive | inactive | inactive | 3.69% (inactive) | 17.1% | 25.4% | inactive | –
CC(=O)CC1CCCCN1 (centres undefined) | inactive | inactive | inactive | 4.86% (inactive) | 11.3% | 14.1% | inactive | –
